Measurements from PubChem BioAssay AID1851 (National Center for Advancing Translational Sciences (NCATS), 2009).
Hit rate of the full screen: of about 16,000 compounds, about 4,000 (25%) were called active. About 26% were inconclusive and are not listed. The call rests on the fitted dose curve; in most records, active means well fitted curve in the direction sought with a large enough effect; inconclusive means small, poorly fitted or top-dose-only effect, or effect the other way; inactive means no such curve, though single readings can be large or run the other way. The list is a sample of the results.

molecular target: Cytochrome P450 2C9 (Homo sapiens) (UniProt P11712); assay: Cytochrome panel assay with activity outcomes; conditions: recombinant CYP, pro-luciferin dealkylation, luminescence, p450-cyp2c9; series mostly up to 57.1 µM; activity, negative = inhibition: at the top concentration
Sequence (P11712 whole entry, looked up): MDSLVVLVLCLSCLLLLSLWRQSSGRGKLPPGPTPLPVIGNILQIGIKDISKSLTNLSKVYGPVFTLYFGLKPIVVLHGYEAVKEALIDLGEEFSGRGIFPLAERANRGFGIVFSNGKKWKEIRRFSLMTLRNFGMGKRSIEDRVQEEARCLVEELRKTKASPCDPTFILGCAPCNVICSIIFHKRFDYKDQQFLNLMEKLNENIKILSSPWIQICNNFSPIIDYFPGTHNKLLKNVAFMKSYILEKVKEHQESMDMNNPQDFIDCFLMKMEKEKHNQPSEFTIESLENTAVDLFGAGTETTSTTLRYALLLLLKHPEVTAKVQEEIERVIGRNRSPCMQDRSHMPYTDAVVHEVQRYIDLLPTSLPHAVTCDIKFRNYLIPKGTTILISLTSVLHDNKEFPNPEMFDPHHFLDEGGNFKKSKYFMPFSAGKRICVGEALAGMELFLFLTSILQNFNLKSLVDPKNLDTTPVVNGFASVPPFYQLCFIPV
On the % scale 0 is the no-effect control and ±100 the full control effect.

activity, negative = inhibition, inactive:
COc1cc(C(=O)N2CCN(C(=O)c3ccccc3)CC2)cc(OC)c1OC -11%, CC(C)COP(=O)(OCC(C)C)C(O)c1ccccc1F (centres undefined) -25%, C#C[C@@]1(O)CC[C@@H]2[C@@H]3CCC4=CC(=O)CC[C@@H]4[C@H]3CC[C@]21CC -23.8% [at 25.6 µM], O=C1[C@H]2O[C@@H]2[C@@H](O)[C@H]2[C@H]1CCn1c(=O)n(Cc3cc4c(cc3Cl)OCO4)c(=O)n12 3.99% [at 11.4 µM], NC[C@H]1O[C@H](n2cnc3c(N)ncnc32)C[C@@H]1O 11.4% [at 11.4 µM], CC(C)(C)n1nc2c(c1NC(=O)c1ccc(S(=O)(=O)N3CCCCC3)cc1)CS(=O)C2 (centres undefined) -25.8%, Cc1ccc(NC(=O)CN(C)C(=O)CSc2n[nH]c(N)n2)cc1 -22.5%, COc1ccc(N2CCN(C(=S)Nc3cc(C)ccc3C)CC2)cc1 -18%, C[C@@H]1OC2C3=C(C(=O)[C@H]4O[C@@H]4[C@H]3O)[C@@H]1[C@H]1[C@H](C)OC=C3[C@H](O)[C@H]4O[C@H]4/C(=N\OCc4ccccc4)[C@@]321 13.2% [at 11.4 µM], CNc1cc(-c2ccccc2C)ncn1 21.7% [at 2.29 µM], Cc1[nH]c2ccccc2c1/C=C/c1cc[n+](C)cc1 23.4%, COC(=O)N1CCC2(CC1)CN(c1ccc(-c3ccccc3)cc1)C2 -19.7%, CCOC(=O)CCc1c(C)nc2ncnn2c1C -3.02%, CC(=O)OC[C@H]1O[C@@H](O/N=C(\C)CCC(=O)OC[C@@H]2O[C@H](C#Cc3ccccc3)C=C[C@@H]2Oc2ccc(C)cc2)[C@H](OC(C)=O)[C@@H](OC(C)=O)[C@H]1OC(C)=O -6.45% [at 11.4 µM], COC(=O)[C@H](CCSC)NC(=O)C/C=C\[C@@H](C)[C@@H](CO)OC -1.66% [at 11.4 µM], O[C@H](CNc1ccccn1)c1ccccc1 -4.96% [at 11.4 µM], Cc1ccc(-n2c(-c3ccc(Br)cc3)c[n+]3c2CCc2ccc4cccnc4c2-3)cc1 -9.21%, CO[C@@H]1COC(=O)[C@H](C)NC(=O)[C@@H](C)COC(=O)CCC[C@H]1C 10.9% [at 11.4 µM], COc1ccccc1CNc1ccnc(-c2cccc(C#N)c2)n1 -24.8% [at 2.29 µM], O=C(c1ccco1)N1CCC2(CC1)CN(Cc1cc(C(F)(F)F)cc(C(F)(F)F)c1)C2 -15.8%, O=C(O)C/C(=C\c1ccco1)C(=O)O 4.79% [at 11.4 µM], Cc1nc(-c2cccnc2)sc1C(N)=O -10.5%, O=C(Nc1cccc(Cl)c1)Nn1cnnc1 8% [at 11.4 µM], C[C@H](N)CCCC(C)(C)O -15.2% [at 25.6 µM], O=C1NC(=O)[C@@](Cc2ccccc2)(c2cccnc2)N1 -6.71% [at 11.4 µM], COc1ccccc1-c1nc(N2CCN(C)CC2)c2ccccc2n1 11.5% [at 2.29 µM], CCCCCCCCC(=O)NCc1cc(OC)c(O)cc1I -13.8%, COc1ccc(C(=O)NC(=S)NC(C)C)cc1Br -42.8%, C[C@](N)(COP(=O)(O)O)C(=O)O -8.44%, Clc1cccc(N/N=C/c2ccc(N3CCOCC3)cc2)c1 -27.1%, NCCCC(=O)O -2.69%, CN1CCc2c(sc3c2c(=O)n(-c2ccccc2)c2nncn32)C1 1.25%

AC50, inactive:
COc1ccc(NC(=O)N2CC3(CCN(C(=O)c4cccn4C)CC3)C2)cc1

AC50, active:
Cc1cccc(C(=O)N2CCN(c3ccc([N+](=O)[O-])c(NCc4ccco4)c3)CC2)c1 3550 nM, CCCCOc1ccc(C(=O)N/C(=C\c2ccc(OC)cc2)C(=O)OCc2ccco2)cc1 2820 nM, N#Cc1ccc(C2=NC(C(F)(F)F)(C(F)(F)F)c3c(n(Cc4ccco4)c(=O)[nH]c3=O)N2)cc1 398 nM, Cc1ccc(-c2ccc(=O)n(CC(=O)NCc3ccco3)n2)cc1 7940 nM, CC(C)CCn1c(Oc2ccccc2Cl)nc2c1c(=O)n(C)c(=O)n2C 1000 nM, Cc1ccc(OCCCC(=O)Nc2ccccc2C(F)(F)F)cc1 7940 nM, O=C(NCCc1ccc(Cl)cc1)C1CCN(S(=O)(=O)N2CCC3(CC2)OCCO3)CC1 7080 nM, O=C(N/N=C\c1cn(-c2ccccc2)nc1-c1ccccc1)c1ccc2c(c1)OCO2 3980 nM, COc1ccc(-c2nn(-c3ccccc3)cc2/C=N/NC(=O)c2ccc3c(c2)OCO3)cc1 3160 nM, CC(=O)[C@@H]1CC[C@@H]2[C@@H]3C[C@H](C)C4=CC(=O)CC[C@@]4(C)[C@H]3[C@H](O)C[C@]21C 398 nM, CCCCCOc1ccc(C(=O)NCC2(c3ccccc3)CCOCC2)cc1 2820 nM, CC1(C)CC2(CC(c3cccs3)c3cc(Cl)c(O)cc3O2)NC(=S)N1 (centres undefined) 1000 nM, O=C(N/N=C\c1cn(-c2ccccc2)nc1-c1ccccc1)c1ccc(Br)o1 1580 nM, Cc1ccccc1C(=O)N1CCN(c2ccc([N+](=O)[O-])c(NCc3ccco3)c2)CC1 2240 nM, CCCCSc1ccc2nc(-c3ccc(C#N)cc3)cn2c1 3550 nM, COc1ccc(Nc2ncnc3sc(-c4ccccc4)cc23)cc1 3980 nM
